# In PubChem BioAssay (Tox21):
# Where “and” joins values, the source holds several entries; their conditions need not be identical. Identical values can stand only once. Results filed as inconclusive are left out. Calls of active or inactive are those of the source. The call rests on the fitted dose curve; in most records, active means well fitted inhibition curve with a large enough effect in the repeat runs; inconclusive means weak or mixed curves; inactive means no such curve, though single readings can be large or run the other way.
# Molecular target: Cytochrome P450 2C9 (Homo sapiens) (UniProt P11712)
# Sequence (P11712 whole entry, looked up): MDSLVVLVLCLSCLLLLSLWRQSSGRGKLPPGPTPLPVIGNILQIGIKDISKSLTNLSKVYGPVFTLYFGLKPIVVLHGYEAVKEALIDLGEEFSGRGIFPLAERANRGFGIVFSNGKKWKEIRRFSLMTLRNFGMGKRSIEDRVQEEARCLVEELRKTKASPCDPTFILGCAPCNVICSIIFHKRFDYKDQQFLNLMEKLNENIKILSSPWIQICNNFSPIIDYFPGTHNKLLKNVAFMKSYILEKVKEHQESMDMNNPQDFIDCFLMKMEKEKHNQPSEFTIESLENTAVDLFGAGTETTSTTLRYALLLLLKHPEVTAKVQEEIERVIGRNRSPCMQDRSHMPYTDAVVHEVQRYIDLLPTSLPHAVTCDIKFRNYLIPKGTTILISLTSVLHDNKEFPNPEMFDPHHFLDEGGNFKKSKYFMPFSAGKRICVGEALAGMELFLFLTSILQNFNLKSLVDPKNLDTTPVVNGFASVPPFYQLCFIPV
# Assay: Cytochrome P450 Family 2 Subfamily C Member 9 (CYP2C9) small molecule antagonists: luciferase reporter qHTS assay (AID 1671198); further: nearly all actives have a fitted effect of over 50% in size
# Conditions: P450-Glo CYP2C9 enzyme assay, luciferin luminescence; series mostly up to 115 µM; activity change, negative = inhibition: at the top concentration
# Method in brief: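 Enzyme-substrate mix preincubated with compound 10 min at room temperature; reaction started with NADPH regeneration solution, 1 h 37C. Luminescent luciferin product read after 20 min detection reagent.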
# On the % scale 0 is the no-effect control and ±100 the full control effect; potency means the concentration at half of the fitted maximal effect.
SMILES,Potency,"activity change, negative = inhibition"
O=[N+]([O-])c1ccc(O)cc1C(F)(F)F,22.4 µM (active),
O=C(Nc1ccc2c(O)c(N=Nc3ccc(N=Nc4ccc(S(=O)(=O)O)cc4)cc3)c(S(=O)(=O)O)cc2c1)c1ccccc1,20 µM (active),
O=C1CCc2cc(OCCCCc3nnnn3C3CCCCC3)ccc2N1,12.3 µM (active),
CCOC(=O)Cn1cccc1-c1nc(-c2ccc(OC)cc2)c(-c2ccc(OC)cc2)s1,3.89 µM (active),
O=C1CCCCCCCCCCCCCCCO1,,-9.46% (inactive)
CCOC(=O)c1ccc(C2CCC(NC[C@H](O)COc3ccc(O)c(NS(C)(=O)=O)c3)CC2)cc1 (stereo not given in full),5.84 µM (active),
CC[N+](CC)(CC)CCOC(=O)C(C1CCCC1)C1CCCC1,,-1.46% [at 53 µM] (inactive)
CN(C)Cc1cc(C(C)(C)C)c(O)c(C(C)(C)C)c1,11.2 µM (active),
Clc1ccnc(Cl)n1,,1.13% (inactive)
Cc1cc(-c2ccc(N=Nc3cc(S(=O)(=O)O)c4ccccc4c3N)c(C)c2)ccc1N=Nc1cc(S(=O)(=O)O)c2ccccc2c1N,,2.49% (inactive)
COC(=O)C1=C(C)NC(C)=C(C(=O)OCCN2CCN(C(c3ccccc3)c3ccccc3)CC2)C1c1cccc([N+](=O)[O-])c1 (stereo not given),0.692 µM (active),
OC/C=C/CO,,-9.37% (inactive)
COc1ccc2cc1Oc1ccc(cc1)C[C@H]1c3c(cc4c(c3Oc3cc5c(cc3OC)CCN(C)[C@@H]5C2)OCO4)CCN1C,30.9 µM (active),
C#CC1(O)CC[C@H]2[C@@H]3CCC4=CCCC[C@@H]4[C@H]3CC[C@@]21C (stereo not given in full),7.1 µM (active) and 6.92 µM (active),
Cc1nc2n(c(=O)c1CCN1CCC(c3noc4cc(F)ccc34)CC1)CCCC2,,1.33% [at 53 µM] (inactive)
